# In the library only some 0.87% were active in any assay of this set; here they are far more common.
# IDE act – human IDE activators in live cells, primary screen, fluorescence polarization, HEK cells, FAbeta-B substrate. FAbeta-B cleavage; 0% vehicle, 100% cell-free pure enzyme wells. activation, % at 5.96 µM. actives 0.073% (n = 340,000);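 active means activation above the mean of all tested compounds plus 3 SD, set per screening campaign, cut at about 17% in these data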
# Target sequence (P14735 whole entry, looked up): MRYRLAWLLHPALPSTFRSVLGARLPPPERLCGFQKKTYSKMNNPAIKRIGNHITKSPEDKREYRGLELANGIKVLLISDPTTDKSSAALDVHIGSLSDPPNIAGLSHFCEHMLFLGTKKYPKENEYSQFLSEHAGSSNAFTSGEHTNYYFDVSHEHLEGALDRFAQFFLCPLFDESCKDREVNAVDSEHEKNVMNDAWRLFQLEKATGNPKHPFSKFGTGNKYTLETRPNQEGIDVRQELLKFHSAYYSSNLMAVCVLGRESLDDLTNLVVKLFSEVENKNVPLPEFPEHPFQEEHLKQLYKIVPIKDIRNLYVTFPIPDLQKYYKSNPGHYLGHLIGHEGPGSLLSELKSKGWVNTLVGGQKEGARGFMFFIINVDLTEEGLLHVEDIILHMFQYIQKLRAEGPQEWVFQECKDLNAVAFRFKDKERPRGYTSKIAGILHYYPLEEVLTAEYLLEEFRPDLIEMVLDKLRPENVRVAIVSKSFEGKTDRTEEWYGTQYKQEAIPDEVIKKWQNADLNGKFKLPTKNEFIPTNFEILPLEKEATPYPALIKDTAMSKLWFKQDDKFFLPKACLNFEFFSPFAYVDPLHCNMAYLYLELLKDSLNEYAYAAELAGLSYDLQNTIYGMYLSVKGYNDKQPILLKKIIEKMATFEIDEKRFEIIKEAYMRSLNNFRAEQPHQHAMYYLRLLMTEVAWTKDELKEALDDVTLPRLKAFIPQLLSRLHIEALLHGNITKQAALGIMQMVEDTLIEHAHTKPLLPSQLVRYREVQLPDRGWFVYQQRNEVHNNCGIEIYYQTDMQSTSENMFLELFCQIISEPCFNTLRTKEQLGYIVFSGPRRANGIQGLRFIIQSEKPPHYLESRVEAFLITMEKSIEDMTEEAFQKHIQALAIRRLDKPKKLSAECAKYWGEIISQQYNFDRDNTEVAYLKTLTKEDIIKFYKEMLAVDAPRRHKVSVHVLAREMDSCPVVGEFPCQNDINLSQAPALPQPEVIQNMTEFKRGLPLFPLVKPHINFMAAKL
# IDE inh – human IDE inhibitors in live cells, primary screen, fluorescence polarization, HEK cells, FAbetaB substrate | inhibition, % at 5.59 µM | FAbetaB cleavage | Insulin-degrading enzyme (Homo sapiens), P14735 | actives 0.41% (n = 320,000);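 active means percent inhibition above the average of all tested compounds plus 3 SD, set per screening campaign, cut at about 16% in these data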;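 further: IDE supplied by intact live HEK cells; FP after avidin binding of uncleaved biotin substrate so inhibition keeps polarization high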
# TLR9-MyD88 inh – inhibitors of TLR9-MyD88 association in cells, primary screen, cell-based, CHO, BLA complementation, fluorescence; Toll-like receptor 9 (Homo sapiens) + Myeloid differentiation primary response protein …; CCF4 FRET ratio; inhibition, % at 4.98 µM; actives 0.21% (n = 340,000); AID 504734, 2011;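 active means inhibition above the mean over all tested compounds plus 3 SD, cut at about 21% in these data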
# TLR4-MyD88 BLA – inhibitors of TLR4-MyD88 association in cells, primary screen, cell-based, HeLa CL3-4, BLA complementation, FRET ratio; HeLa CL3-4 TLR4/MyD88 BLA complementation; Toll-like receptor 4 (Homo sapiens) + Myeloid differentiation primary response protein …; actives 0.18% (n = 200,000); inhibition, % at 8.4 µM; in the data active means inhibition above about 25%
# NOD2 RIPK2 PPI – NOD2-RIPK2 binding disruptors in cells, primary screen, fluorescence, CHO cells, BLA complementation; actives 0.38% (n = 360,000); CCF4 ratio; inhibition, % at 4.98 µM; in the data active means inhibition above about 21%
# TLR9-MyD88 cf – TLR9-MyD88 association inhibitors, retest, confirmation, cell-based, CHO, BLA complementation, fluorescence, triplicate; shares compounds with TLR9-MyD88 inh; CCF4 FRET ratio; inhibition, % at 4.98 µM; actives 51% (n = 680); AID 540250, 2011;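 active means mean inhibition across three repeats above about 21% taken from the earlier screen, limit read from the data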;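 further: blue over green emission ratio reports constitutive TLR9 MyD88 association via BLA complementation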
# BLA counter – beta-lactamase reporter inhibitors in CHO cells, artefact control for TLR9-MyD88 binding inhibitor project, cell-based, fluorescence; AID 540251, 2011; actives 7% (n = 680); inhibition, % at 4.98 µM; CHO-BLA cells, CCF4 FRET ratio, BLA reporter; shares compounds with TLR9-MyD88 inh;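 active means mean inhibition above a 50% cutoff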;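 further: counterscreen of TLR9-MyD88 hits on CMV-driven BLA in CHO-K1 cells; higher means less blue over green ratio so more BLA blockade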
# TLR9 CHO cytotox – CHO cell viability loss – luminescence, single concentration, cytotoxicity control for TLR9-MyD88 binding inhibitor project; AID 588336, 2011; shares compounds with TLR9-MyD88 inh; TLR9-MyD88 CHO cells cytotoxicity; inhibition, % at 4.98 µM; actives 39% (n = 680); in the data active means inhibition above about 11%
# A number is an active result; – = inactive; · = no result given.
SMILES,IDE act,IDE inh,TLR9-MyD88 inh,TLR4-MyD88 BLA,NOD2 RIPK2 PPI,TLR9-MyD88 cf,BLA counter,TLR9 CHO cytotox
COc1ccc(/C=N/NC(=O)c2ccc(-c3ccccc3)cc2)cc1O,–,–,–,–,–,·,·,·
CCOc1ccc(CNC(=O)CCS(=O)(=O)Cc2ccccc2C)cc1OC,–,–,–,–,–,·,·,·
COc1ccc2oc(=O)c(-c3nc(C)cs3)cc2c1,–,–,–,–,–,·,·,·
O=c1c2[nH]c3ccccc3c2ncn1CCCn1ccnc1,–,–,–,–,–,·,·,·
CC(NC(=O)OCc1ccccc1)C(=O)Oc1cc2oc(=O)cc(-c3ccccc3)c2cc1Cl (configuration not stated),–,–,34,–,38,–,–,–
COc1ccc(CNC(=O)c2cc(-c3ccc(OC)c(OC)c3)on2)cc1,–,–,23,–,–,–,–,–
Cc1cccc(NC(=O)CCN2C(=O)c3ccccc3S2(=O)=O)c1C,–,–,21,·,–,–,–,–
CCc1ccc(/C=C2/C(=O)N(c3ccccc3)C(=S)N2CC(=O)OC)s1,–,–,29,–,–,–,–,–
Cc1ccc(Cn2cccc2/C=C2/C(=N)N3C=CSC3=NC2=O)cc1,–,–,30,–,–,–,–,16
COc1ccc(C2CC(c3ccncc3)=NN2c2ccc(S(N)(=O)=O)cc2)cc1 (configuration not stated),–,·,–,·,37,–,–,16
CCN(Cc1nc2cc(Cl)ccc2c(=O)[nH]1)C(=O)c1nn(C)c(=O)c2ccccc12,–,–,–,·,–,·,·,·
CCOc1ccc(S(=O)(=O)NCCC(=O)Nc2cccc(C(=O)OC)c2)cc1,–,–,–,·,–,·,·,·
CCOc1ccc(NC(=O)N(Cc2ccc(C)cc2)Cc2ccccn2)cc1,–,–,–,·,–,·,·,·
O=C(c1ccccc1)N1C(=O)C(c2ccccc2)Oc2ccccc21 (configuration not stated),–,–,–,·,–,·,·,·
COc1cc2c(cc1OC)C(c1ccccc1)N(S(C)(=O)=O)CC2 (configuration not stated),–,–,–,–,–,·,·,·
C[C@@H]1CC[C@]2(C(=O)O[C@@H]3O[C@H](CO)[C@@H](O)[C@H](O)[C@H]3O)CC[C@]3(C)C(=CCC4[C@@]5(C)CC[C@H](O[C@@H]6OC[C@H](O)[C@H](O[C@@H]7O[C@H](CO)[C@@H](O)[C@H](O)[C@H]7O)[C@H]6O)C(C)(C)C5CC[C@]43C)C2[C@]1(C)O (some centres not stated),–,–,–,·,–,·,·,·
Cc1ccc(N2C(=O)Cc3ccccc3C2=O)cc1,–,–,22,·,–,42,–,–
Cc1cc(C)c(OCC(=O)OC(C)C(=O)N2CCc3ccccc32)c(C)c1 (configuration not stated),–,–,–,·,–,·,·,·
O=C(OCn1ncc(Cl)c(Cl)c1=O)c1ccccc1Cl,–,–,31,–,54,28,–,99
O=C1C=CC(=O)N1c1ccccc1N1C(=O)C=CC1=O,–,·,46,·,–,66,–,99
COc1ccc(/C=C2\C(=O)NC(=O)c3ccccc32)cc1OC,–,·,31,·,–,54,58,26
C/C(=N/Nc1ccc([N+](=O)[O-])cc1)c1c[nH]c2ccccc12,–,·,37,·,–,24,–,–
CSc1ccc(/C=N/n2c(COc3ccccc3)n[nH]c2=S)cc1,–,–,22,·,–,–,–,–
Cc1ccc(/C=C2\SC(=S)N(C3CCS(=O)(=O)C3)C2=O)o1 (configuration not stated),–,–,–,–,–,·,·,·
COc1ccc(/C=C/C(=O)c2ccc([N+](=O)[O-])o2)cc1OC,·,–,·,·,·,·,·,·
SMILES,IDE act,IDE inh,TLR9-MyD88 inh,TLR4-MyD88 BLA,NOD2 RIPK2 PPI,TLR9-MyD88 cf,BLA counter,TLR9 CHO cytotox
Cc1cccc(NC(=O)c2cc(-c3cc(Cl)ccc3O)n[nH]2)c1,–,–,23,·,–,–,–,–
CCCCNC(=S)Nc1cccc(S(=O)(=O)NC2=NCCC2)c1,–,–,–,·,–,·,·,·
COc1ccc(/C(C#N)=C/c2ccccn2)cc1,–,–,–,·,–,·,·,·
COc1ccc(C2=CC(c3ccc(C)cc3)n3nnnc3N2)cc1 (configuration not stated),–,–,26,–,27,–,–,–
O=S(=O)(Nc1cccnc1)c1cccc(C(F)(F)F)c1,–,–,–,–,–,·,·,·
COCCCNC(=O)C1Cc2cc(S(=O)(=O)N3CCCC3)ccc2N1C(C)=O (configuration not stated),–,–,–,·,–,·,·,·
CCOC(=O)c1c(C)nc2sc(C(=O)Nc3ccccc3)c(N)c2c1-c1ccc(OC)cc1,–,–,31,–,–,–,–,15
CCCCCCSc1cc(-c2nc3cc(C)ccn3c2NCCCC)ccc1OC,–,–,–,·,–,·,·,·
N#Cc1ccc(-c2ccco2)nc1SCC(=O)c1ccc(Cl)cc1,–,–,28,30,–,25,–,–
CCOC(=O)C1(CCc2ccccc2)CCN(C(=O)c2ccoc2)CC1,–,–,–,–,–,·,·,·
COc1cccc(C2CC(=O)Nc3c2c(=O)n(C)c(=O)n3C)c1OC (configuration not stated),–,–,24,–,–,–,–,–
COc1ccc(-c2cc(C(=O)NCc3ccc(Cl)cc3)no2)cc1OC,–,–,–,–,–,·,·,·
N#CC1=C(N)OC2=C(CC/C2=C\c2ccccc2Cl)C1c1ccccc1Cl (configuration not stated),–,–,32,–,–,–,–,–
COc1ccc(C2C=C(c3ccccc3)Nc3nnnn32)cc1 (configuration not stated),–,–,24,–,–,–,–,–
CCN(C[C@H]1N[C@@](CC)(C(=O)OC)[C@H]2C(=O)N(Cc3ccccc3)C(=O)[C@@H]12)C(=O)c1ccc(C(C)(C)C)cc1,–,–,45,·,–,–,–,52
O=C(Nc1nc2c(s1)CN(Cc1ccccc1)CC2)c1cccc(S(=O)(=O)N2CCc3ccccc32)c1,–,–,28,–,–,–,–,–
CCc1ccc(OCC(=O)N/N=C(\C)c2ccc(OC(F)F)cc2)cc1,–,–,21,–,–,–,–,–
CCCC(=O)Nc1ccc2c(c1)nc(CCN1CCN(c3ccccn3)CC1)n2C,–,·,27,·,–,–,–,–

# Assay outcomes (PubChem)
